For 59 compounds, survival results are on record in PubChem BioAssay AID463173 (ICCB-Longwood Screening Facility, Harvard Medical School, 2010).

Hit rate of the full screen: of about 52,000 compounds, about 4,300 (8.3%) were called active. Cut-off read from the data, not from the text of the source: active = survival mostly below about 52% (no sharp cut-off); inactive = mostly above about 56%. The full list was thinned out, with actives kept by preference.

The subject of this test is DeltatarO mutant. Briefly: S. aureus survival, RN4220 and DeltatarO strains – OD600, teichoic acid synthesis inhibitors, primary screen (AID 463173). The conditions noted are these: S. aureus RN4220 wild type/DeltatarO growth, OD600, 18 h, active compounds read low, screened at 18.75 µg/mL (by protocol).
Regarding `O=C(CSc1nc2c(c(=O)[nH]1)CN(Cc1ccc3c(c1)OCO3)CC2)Nc1ccc(F)cc1`, the survival was 75% (inactive).

With `COc1ccc(N(C)C(=O)c2nn(-c3ccc(C)cc3)c(=O)n(C)c2=O)c(OC)c1`, the survival is 82% (inactive). As for `O=C(NCCCc1nc2ccccc2n1Cc1ccc(Cl)cc1Cl)c1ccco1`, the survival was 58% (inactive). With `O=C1CCCc2cc(S(=O)(=O)NCC3CCC(C(=O)NCc4ccccc4Cl)CC3)ccc2N1` (centres undefined) the figure was 71% (inactive); with `COc1ccc(CNC(=O)c2ccc3c(c2)N(Cc2ccccc2)C(=O)c2ccccc2S3(=O)=O)cc1`, 83% (inactive). Next, `Brc1ccc(-c2nc(N3CCN(c4ccccc4)CC3)c3ccccc3n2)cc1`: 117% (inactive). Next, `CSc1ccc(CCNC(=O)CCn2c(=O)c3cccn3c3cccnc32)cc1`: 90% (inactive); `CN(C)c1ccc(NC(=O)CC(NCc2cccnc2)C(=O)O)cc1` (centres undefined): 76% (inactive); `O=C(COc1ccc(F)cc1)Nc1cccc(OCc2cc(=O)n3ccccc3n2)c1`: 102% (inactive). On to `Cc1ccc(-n2ncc(C(=O)NCc3ccc4c(c3)OCO4)c2C2CCN(C(=O)OC(C)(C)C)CC2)c(C)c1`, for which the survival is 92% (inactive). Next, `Clc1cccc(-n2cc(-c3ccccc3)c3c(NC4CCCC4)ncnc32)c1`: 78% (inactive); `CCCCn1cc(S(=O)(=O)c2ccc(CC)cc2)c(=O)c2cc(F)c(N3CCCC(C)C3)cc21` (centres undefined): 115% (inactive). With `Cc1cc(NC(=O)C(C)(C)Oc2ccc(Cl)cc2)cc(-c2nc3ncccc3o2)c1O` the figure was 82% (inactive); with `Cc1cc(Nc2cccc(Cl)c2)nc2ccc(NC(=O)c3cccc(N(C)C)c3)cc12`, 106% (inactive).

In the case of `O=C(Nc1c(-c2ccccc2)nc2ccccn12)c1ccc(Br)cc1`, the survival is 31% (active). Take `Cc1cccc(NC(=O)CSc2nc3c(sc4ccccc43)c(=O)n2CCCC(=O)NC2CCCC2)c1`: the survival was 87% (inactive). With `COc1ccc(N(Cc2cccs2)C(=O)COc2cccc(C)c2C)cc1` the figure was 17% (active).

As for `COc1ccccc1C(=O)Nc1cccc(OCc2cc(=O)n3c4c(sc3n2)CCCC4)c1`, the survival is 39% (active).

Take `Cc1ccc(S(=O)(=O)c2cn(C)c3cc(N4CCCC4)c(F)cc3c2=O)c(C)c1`: the survival is 67% (inactive). Next, `COc1ccc(C)cc1N(C)C(=O)CCc1nc(-c2ccccc2F)no1`: 45% (inactive). Take `CCN(CC)C(=O)CN1C(=O)COc2ccc(S(=O)(=O)N3CCOCC3)cc21`: the survival is 78% (inactive). With `COc1ccc(C2CC(=O)Nc3c2c(C)nn3-c2nncc(-c3ccc(C)cc3)n2)c(OC)c1OC` (centres undefined) the figure was 83% (inactive).

Consider `CN(C)c1ccc(NC(=O)Cn2c(SCc3ccc(F)cc3)nc3ccncc32)cc1`, for which the survival was 72% (inactive). With `Cc1cc(C)c(CSc2nnc(C)n3c2cc2occc23)c(C)c1` the figure was 40% (active); with `Cc1c(NC(=O)c2cc(-c3ccc(Cl)c(Cl)c3)on2)c(=O)n(-c2ccccc2)n1C`, 38% (active).

As to `O=S(=O)(c1ccc2[nH]c3c(c2c1)CCCCC3)N1CCN(c2ccccc2)CC1`, the survival is 91% (inactive). With `C=CCNC(=O)C(C)N1CCN(C)CC1` (centres undefined) the figure was 73% (inactive). Next, `CC(Sc1oc(-c2ccco2)nc1S(=O)(=O)c1ccc(Br)cc1)c1ccccc1` (centres undefined): 70% (inactive); `O=C(O)c1ccccc1C(=O)Nc1ccc(Br)c2cccnc12`: 49% (inactive). Next, `O=C(CSc1c2c(nc3ccccc13)CCC2)Nc1ccc(F)cc1F`: 69% (inactive).

Regarding `COC(=O)c1ccc(NC(=O)c2cc3cc4ccc(OC)c(Cl)c4nc3s2)cc1`, the survival was 98% (inactive). With `COc1cccc(-c2noc(-c3cc4ccccc4oc3=O)n2)c1OC` the figure was 102% (inactive); with `COC(=O)c1ccc(-n2nnc(-c3nc(-c4ccc5c(c4)OCO5)no3)c2C)cc1`, 82% (inactive); with `COc1ccc(-c2nc(C)c(CCNC(=O)C(=O)Nc3ccccc3OC)s2)cc1`, 89% (inactive). Next, `COc1ccccc1CNC(=O)Cn1ncc2c(=O)oc3ccc(C)cc3c21`: 78% (inactive); `CCN(CC)CCCNC(=O)CCc1c(C)n(CC)c2cc(-c3ccccc3OC)nn2c1=O`: 92% (inactive); `Cc1nc(SCC(=O)OCN2C(=O)c3ccccc3C2=O)n[nH]1`: 80% (inactive).

`CCOc1ccccc1Nc1sc(C(=O)c2ccc(Cl)cc2)c(N)c1C#N`: the survival is 94% (inactive).

For `CC(C)CNC(=O)c1cccc(Cl)c1`, the survival was 82% (inactive). As for `O=C(CCC1N=C2c3ccccc3N=C(SCC(=O)Nc3ccc(F)cc3)N2C1=O)NCc1cccs1` (centres undefined), the survival was 87% (inactive). With `COc1cccc(C(=O)Nc2ccc3nc(N4CCC(C)CC4)cc(C)c3c2)c1` the figure was 47% (inactive). With `CC(C)c1ccc(OCC(=O)Nc2ccc(S(=O)(=O)Nc3ncccn3)cc2)cc1` the figure was 75% (inactive). With `Cc1ccccc1C1=CCN(c2ncc(NC(=O)c3ccc(Cl)cc3)cc2C(=O)O)CC1` the figure was 95% (inactive); with `CCOc1ccc2nc(NC(=O)c3cc(=O)c4cc(C)cc(C)c4o3)sc2c1`, 85% (inactive).

Turning to `Cc1ccc([C@H]2Nc3ccc(S(=O)(=O)Nc4cccc(Cl)c4C)cc3[C@H]3C=CC[C@H]32)cc1`, the survival is 50% (inactive).

Regarding `Cc1cccc(N2CCN(C(=O)c3cc4c(=O)n(C)c5ccccc5c4s3)CC2)c1C`, the survival is 47% (active). With `Cc1c(NC(=O)c2cc(-c3ccccc3O)on2)c(=O)n(-c2ccccc2)n1C` the figure was 51% (active); with `CCc1nc(Nc2ccc(F)c(Cl)c2)c2c3c(sc2n1)CCCC3`, -4% (active). Next, `COC(=O)c1sccc1S(=O)(=O)N(CC(=O)Nc1cc(C)ccc1C)c1ccc(C)c(C)c1`: 88% (inactive); `CCc1cccc(C)c1Nc1c(-c2ccc(F)cc2)nc2sccn12`: 35% (inactive); `CC(C)NC(=O)c1ccc(CSc2nc3ccncc3n2Cc2cccc(F)c2)cc1`: 77% (inactive). Next, `CCCOC(=O)c1c(NC(=O)C2c3ccccc3Oc3ccccc32)sc2c1CCCC2`: 77% (inactive); `Cc1ccc(CNC(=O)c2cc3sccc3n2Cc2ccc(F)cc2)cc1`: 83% (inactive); `COc1ccc(-n2ccnc(NCc3ccc(C)cc3)c2=O)cc1OC`: 94% (inactive).

For the compound `COc1ccc(NC(=O)c2c(NCc3cccc(F)c3)sc3c2CCCC3)c(OC)c1`, the survival is 69% (inactive). As for `Cc1ccc(NC(=O)c2cc(C)nc3c2c(C)nn3-c2cccc(Cl)c2C)c(C)c1`, the survival was -5% (active). With `CC1CCc2c(sc(NC(=O)CCCOc3ccccc3)c2C(N)=O)C1` (centres undefined) the figure was 78% (inactive); with `O=C(COCc1cc(-c2ccco2)on1)Nc1cccc(O)c1`, 78% (inactive); with `Oc1ccc(/C=C/c2nc(-c3ccccc3O)n(-c3ccccc3)n2)c(O)c1`, -3% (active).
